Measured values from PubChem BioAssay AID1159580 (chemical genetic matrix, 2015).
“And” between values parts separate entries of the source, which are not always exact repeats. Equal values may be shown once. Out of some 5,500 compounds screened, about 2,000 (36%) were called active. About 18% were inconclusive and are not listed. Rule as the data show it: active = normalized growth mostly below about 0.91 (no sharp cut-off); inconclusive = no clear call, values can overlap the other calls; inactive = mostly above about 0.92. The list shows a part of the results.

Test: chemical genetic growth profiling, strain panel (AID 1159580);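 also: tested at 20 µM; growth read once vehicle control cultures reached saturation at 30 °C; 1 = growth at the plate median or of vehicle wells; lower values mean less growth of the strain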
Details: S. cerevisiae deletion strains, growth OD

Measured: normalized growth

O=c1[nH]c(=O)n(C2C[C@H](O)[C@@H](CO)O2)cc1C(F)(F)F (stereo partly specified)
inactive: locus YAL013W, strain DEP1, hits give low values 0.992 | locus YAL021C, strain ccr4, hits give low values 0.999 | locus YAL026C, strain drs2, hits give low values 0.973 | locus YAL030W, strain snc1, hits give low values 0.979 | locus YBL061C, strain skt5, hits give low values 0.974 | locus YBR009C, strain hhf1, hits give low values 0.981 | locus YBR021W, strain FUR4, hits give low values 0.968 | locus YBR023C, strain chs3, hits give low values 0.983 | locus YBR171W, strain sec66, hits give low values 0.965 | locus YBR229C, strain ROT2, hits give low values 0.986 | locus YBR231C, strain swc5, hits give low values 0.976 | locus YBR279W, strain paf1, hits give low values 0.98 | locus YCL011C, strain gbp2, hits give low values 0.954 | locus YCL016C, strain dcc1, hits give low values 0.972 | locus YCL029C, strain bik1, hits give low values 0.971 | locus YCL069W, strain vba3, hits give low values 0.994 | locus YCR088W, strain abp1, hits give low values 0.973 | locus YDL005C, strain med2, hits give low values 0.964 | locus YDL035C, strain GPR1, hits give low values 0.986 | locus YDL040C, strain nat1, hits give low values 0.976 | locus YDL074C, strain BRE1, hits give low values 0.97 | locus YDL101C, strain DUN1, hits give low values 0.987 | locus YDL134C, strain PPH21, hits give low values 1 | locus YDL185W, strain tfp1, hits give low values 0.962 | locus YDL192W, strain arf1, hits give low values 0.981 | locus YDR001C, strain nth1, hits give low values 0.947 | locus YDR069C, strain doa4, hits give low values 0.95 | locus YDR101C, strain arx1, hits give low values 0.981 | locus YDR137W, strain rgp1, hits give low values 0.901 | locus YDR150W, strain NUM1, hits give low values 0.996 | locus YDR159W, strain sac3, hits give low values 0.947 | locus YDR162C, strain NBP2, hits give low values 0.984 | locus YDR195W, strain ref2 0.922 | locus YDR297W, strain sur2, hits give low values 0.969 | locus YDR318W, strain mcm21, hits give low values 0.987 | locus YDR334W, strain swr1, hits give low values 0.964 | locus YDR335W, strain msn5, hits give low values 0.96 | locus YDR388W, hits give low values 0.975 | locus YDR392W, strain spt3, hits give low values 1 | locus YDR502C, strain sam2, hits give low values 0.979 | locus YEL003W, strain gim4, hits give low values 0.979 | locus YEL037C, strain rad23, hits give low values 0.984 | locus YEL061C, strain CIN8 (second series), hits give low values 0.952 | locus YEL061C, strain CIN8, hits give low values 0.995 | locus YER015W, strain faa2, hits give low values 0.972 | locus YER016W, strain bim1, hits give low values 0.978 | locus YER110C, hits give low values 0.966 | locus YER111C, strain swi4, hits give low values 0.976 | locus YER155C, strain BEM2 (second series), hits give low values 0.957 | locus YER155C, strain BEM2, hits give low values 0.984 | locus YER167W, strain BCK2, hits give low values 0.945 | locus YFR010W, strain ubp6, hits give low values 0.953 | locus YGL078C, strain dbp3, hits give low values 0.966 | locus YGL086W, strain mad1, hits give low values 0.979 | locus YGL167C, strain pmr1, hits give low values 0.968 | locus YGL173C, strain kem1, hits give low values 0.98 | locus YGL227W, strain vid30, hits give low values 0.946 | locus YGL240W, strain doc1, hits give low values 1 | locus YGL248W, strain PDE1, hits give low values 0.978 | locus YGL253W, strain hxk2, hits give low values 0.972 | locus YGR078C, strain PAC10, hits give low values 0.997 | locus YGR135W, strain pre9, hits give low values 0.969 | locus YGR229C, strain SMI1, hits give low values 0.963 | locus YGR252W, strain gcn5, hits give low values 0.971 | locus YHR013C, strain ard1, hits give low values 0.923 | locus YHR027C, strain rpn1, hits give low values 0.958 | locus YHR030C, strain SLT2, hits give low values 0.985 and 1.02 | locus YHR079C, strain IRE1 (second series), hits give low values 0.974 | locus YHR079C, strain IRE1, hits give low values 1.03 | locus YHR094C, strain hxt1, hits give low values 0.983 | locus YHR129C, strain ARP1, hits give low values 0.987 | locus YHR142W, strain chs7, hits give low values 0.922 | locus YHR200W, strain rpn10, hits give low values 0.985 | locus YIL066C, strain RNR3, hits give low values 0.986 | locus YIL073C, strain SPO22, hits give low values 0.967 | locus YIL125W, strain kgd1, hits give low values 0.968 | locus YIR030C, strain dcg1, hits give low values 0.969 | locus YJL092W, strain hpr5, hits give low values 0.962 | locus YJL095W, strain BCK1 (second series), hits give low values 0.962 | locus YJL095W, strain BCK1, hits give low values 0.969 and 1.01 | locus YJL115W, strain asf1, hits give low values 0.928 | locus YJL129C, strain trk1, hits give low values 0.916 | locus YJL134W, strain LCB3, hits give low values 0.987 | locus YJL154C, strain vps35, hits give low values 0.975 | locus YJL164C, strain tpk1, hits give low values 0.968 | locus YJL166W, strain qcr8, hits give low values 0.953 | locus YJL168C, strain set2, hits give low values 0.987 | locus YJL187C, strain SWE1 (second series), hits give low values 0.982 | locus YJR043C, strain POL32, hits give low values 0.973 | locus YJR066W, strain TOR1, hits give low values 0.963 | locus YJR075W, strain HOC1, hits give low values 0.991
